# ATXN viability: Viability Counterscreen for Primary qHTS for Inhibitors of ATXN expression; S2 cells (HEK-293 line with an ATXN2-luciferase reporter) viability, CellTiter-Fluor protease fluorescence, 24 h; Potency, µM (series often up to 56.7 µM), hits mostly cytotoxic; hit rate 0.49% among 400,000; also: potency is read from the fitted curve at half-maximal effect; nearly all actives have a fitted effect of over 40% in size
# ATXN2 expr inh: Primary qHTS for Inhibitors of ATXN expression; HEK-293 ATXN2-luciferase reporter, luminescence, 24 h; Potency, µM (doses to about 57 µM), inactives show at the top dose activity change, negative = inhibition, actives largely listed as inhibitors; hit rate 0.72% among 360,000; AID 1745845, 2022; also: potency is read from the fitted curve at half-maximal effect; % is scaled to controls: 0 for no effect and ±100 for the full control effect; nearly all actives have a fitted effect of over 55% in size
#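 qHTS (up to 57 uM final) was run with 24 h compound exposure of reporter cells at 37 °C. Each well was multiplexed: SteadyGlo luminescence measured ATXN2-luciferase expression after a fluorogenic Gly-Phe-AFC viability readout (25 uM final).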
# TGFb inhibitor: qHTS for Inhibitors of TGF-b; Potency, µM (doses to about 46.1 µM), inactives show top-dose activity, negative = inhibition, hits mostly inhibitors; hit rate 1.2% among 410,000; HepG2 CAGA-GFP TGF-b/SMAD3 reporter, GFP fluorescence, 18 h; TGF-beta stimulated, 500 pg/mL final; also: potency is read from the fitted curve at half-maximal effect; % is scaled to controls: 0 for no effect and ±100 for the full control effect; nearly all actives have a fitted effect of over 65% in size
#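 GFP signal (ex488/em500-530) from TGF-beta-stimulated HEPG2 CAGA-GFP cells, 500 pg/mL final, 18 h at 37 degrees C in DMEM plus 1% FBS, normalized to unstimulated and DMSO-stimulated controls.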
# Anesthetic bind: qHTS Assay for Identification of Novel General Anesthetics; hit rate 0.074% among 350,000; apoferritin/1-aminoanthracene competitive binding, fluorescence; Ferritin light chain (Equus caballus), P02791; AID 485281, 2010; Potency, µM (series often up to 77.5 µM), for the others: top-dose activity change, negative = displacement, actives largely listed as inhibitors; also: potency is read from the fitted curve at half-maximal effect; % is scaled to controls: 0 for no effect and ±100 for the full control effect; nearly all actives have a fitted effect of over 20% in size
# Target sequence (P02791 2-175 limits assumed): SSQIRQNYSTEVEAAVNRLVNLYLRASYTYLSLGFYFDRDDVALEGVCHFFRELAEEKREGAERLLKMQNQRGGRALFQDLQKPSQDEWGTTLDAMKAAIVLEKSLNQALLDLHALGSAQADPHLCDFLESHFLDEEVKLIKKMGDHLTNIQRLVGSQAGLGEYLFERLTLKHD
#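 Probe: 1-aminoanthracene (50% saturated, PBS). Protein: horse-spleen apoferritin, 10 uM. Incubation: 10 min, room temperature. Detection: 380 nm excitation, 535 nm emission. Analysis: normalized response, four-parameter Hill.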
# HepG2 viability: qHTS for Inhibitors of TGF-b: Cytotox Counterscreen. HepG2 CAGA-GFP viability, ATP luminescence, 18 h. Potency, µM (series often up to 46.1 µM), for the others: top-dose activity change, negative = cytotoxicity, most hits filed as cytotoxic. hit rate 0.76% among 410,000. AID 588856, 2011; also: potency is read from the fitted curve at half-maximal effect
#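 CellTiter-Glo luminescence gave cytotoxicity after 18 hours at 37 degrees C. The cells were HepG2 CAGA-GFP in 1% FBS DMEM, stimulated with 500 pg/mL TGF-beta after compound addition. %Activity was normalised to no-cell wells (complete cell-killing) and DMSO (no toxicity), and curves were fitted and classified.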
# SK-N-SH 3D tox: qHTS of pediatric cancer cell lines to identify multiple opportunities for drug repurposing: Orthogonal 3D viability screen for SK-N-SH cells | shares compounds with ATXN2 expr inh | SK-N-SH 3D spheroid viability, PI/Hoechst imaging, 72 h | Potency, µM (top dose mostly 30.7 µM), hits mostly inhibitors | hit rate 70% among 65
# SJ-GBM2 3D tox: qHTS of pediatric cancer cell lines to identify multiple opportunities for drug repurposing: Orthogonal 3D viability screen for SJ-GBM2 cells; shares compounds with ATXN2 expr inh; SJ-GBM2 3D spheroid viability, PI/Hoechst imaging, 72 h; Potency, µM (titrated, usually from 30.7 µM), actives largely listed as inhibitors; hit rate 80% among 65
# Daoy 3D tox: qHTS of pediatric cancer cell lines to identify multiple opportunities for drug repurposing: Orthogonal 3D viability screen for Daoy cells; shares compounds with ATXN2 expr inh; AID 1347137, 2019; Daoy 3D spheroid viability, PI/Hoechst imaging, 72 h; hit rate 50% among 65; Potency, µM (series often up to 30.7 µM), actives largely listed as inhibitors
# TC32 3D casp: qHTS of pediatric cancer cell lines to identify multiple opportunities for drug repurposing: Orthogonal 3D caspase screen for TC32 cells; hit rate 30% among 65; shares compounds with ATXN2 expr inh; AID 1347138, 2019; TC32 3D spheroids, caspase-3/7 fluorescence imaging, 24 h; Potency, µM (top dose mostly 30.7 µM), usual class: inhibitors
# TC32 3D tox: qHTS of pediatric cancer cell lines to identify multiple opportunities for drug repurposing: Orthogonal 3D viability screen for TC32 cells. shares compounds with ATXN2 expr inh. TC32 3D spheroid viability, PI/Hoechst imaging, 72 h. Potency, µM (series often up to 30.7 µM), actives largely listed as inhibitors. hit rate 60% among 65
# MG63 spheroid: qHTS of pediatric cancer cell lines to identify multiple opportunities for drug repurposing: Orthogonal 3D viability screen for MG 63 (6-TG R) cells; shares compounds with ATXN2 expr inh; MG-63 (6-TG R) 3D spheroid viability, PI/Hoechst imaging, 72 h; Potency, µM (highest dose often 30.7 µM), actives largely listed as inhibitors; hit rate 50% among 65; AID 1347140, 2019
# RD 3D tox: qHTS of pediatric cancer cell lines to identify multiple opportunities for drug repurposing: Orthogonal 3D viability screen for RD cells; Potency, µM (highest dose often 30.7 µM), hits mostly inhibitors; shares compounds with ATXN2 expr inh; hit rate 50% among 65; AID 1347141, 2019; RD rhabdomyosarcoma 3D spheroid viability, PI/Hoechst imaging, 72 h
# An asterisk follows results filed as active; i = inactive; ? = inconclusive; · = not tested or not shown; [ ] = dose if it differs, or a comment. Sampled rows, rich in hits. Any-hit rate of the full collection: about 2.4%. Calls follow the shape of the dose curve; as a rule, active = well fitted curve in the direction sought with a large enough effect; inconclusive = small, poorly fitted or top-dose-only effect, or another doubt; inactive = no such curve, though single readings can be large; an effect the other way counts as inactive or inconclusive.
SMILES,ATXN viability,ATXN2 expr inh,TGFb inhibitor,Anesthetic bind,HepG2 viability,others
OC[C@H]1O[C@@H](n2cnc3cc(Cl)c(Cl)cc32)[C@H](O)[C@H]1O,·,·,·,6%,·,
Nc1cccc(NP(=O)(c2ccccc2)c2ccccc2)c1,i,·,5%,-9%,39%,
Cc1ccc2c(c1)C1CN(C)CCC1N2C(=O)c1cccs1 (stereo unspecified),i,-3%,6%,-13%,13%,
COc1cccc2c1C13CC[N+]4(CC5CC5)CO[C@]1(CCC(=O)C3)C4C2,·,·,·,2%,·,
CC(=O)c1cccc(NC(=O)CSc2ncc3c(n2)-c2cc(Cl)ccc2N(Cc2ccccc2)S3(=O)=O)c1,i,9%,?,-11%,-6%,
COC(=O)C1=CCCN(C)C1,i,41%,7%,-1%,6%,SK-N-SH 3D tox=13µM*;SJ-GBM2 3D tox=?;Daoy 3D tox=i;TC32 3D casp=?;TC32 3D tox=4.1µM*;MG63 spheroid=i;RD 3D tox=i
Cc1cccc(-n2c(/C=C/c3cn(C)c4ccccc34)nc3ccccc3c2=O)c1,i,13%,-1%,?,-9%,
C[C@]12CC[C@H]3[C@@H](CCC4=CC(=O)CC[C@@]43C)[C@H]1CC[C@H]2O,·,-1%,·,·,·,
COc1cc(/C=C2\C(=O)NC(=O)N(c3ccccc3)C2=O)cc(OC)c1OC,i,-2%,-23%,-9%,9%,
CC(N[C@H]1C[C@H]1c1ccccc1)c1ccc2c(c1)OCCO2 (stereo partly specified),·,9%,·,·,·,
Cc1c(P(=S)(c2ccccc2)c2ccccc2)[n+]2ccccc2n1CCc1ccccc1,?,?,?,·,-52%,
Nc1ccccc1C(=O)OCC(=O)N1CCc2ccccc21,i,65%,27%,9%,-7%,
CC(CO)NC(=O)C1C=C2c3cccc4[nH]cc(c34)CC2N(C)C1 (stereo unspecified),·,·,·,-4%,·,
Cc1sc(NC(=O)Cn2c(=O)oc3ccccc32)nc1-c1ccc(Cl)cc1,i,?,?,-1%,-53%,
CCC1(O)C(=O)OCc2c1cc1n(c2=O)Cc2cc3c(N)cccc3nc2-1 (stereo unspecified),?,?,?,·,11%,
COc1cc2c(c(OC)c1OC)-c1ccc(O)cc1C(NC(C)=O)CC2 (stereo unspecified),i,4%,-2%,·,1%,
O=C(Nc1ccc(Br)cc1)c1cc(Br)cc(Br)c1O,?,?,·,5%,·,
C[C@]12CC[C@H]3[C@@H](CCC4=CC(=O)CC[C@@]43C)[C@@H]1CC[C@@H]2C(=O)O,i,7%,·,·,·,
CNC(C)CC1CCCCC1 (stereo unspecified),i,·,·,·,·,
CCOc1ccc(NC(=O)CN(c2ccc(Cl)cc2C)S(=O)(=O)c2ccccc2)cc1,i,-15%,?,48%,-26%,
CC(Cc1ccccc1)NCCC(=O)NC(C)Cc1ccccc1 (stereo unspecified),i,·,-25%,4%,-38%,
[O]=[Sb]([OH])([OH])[c]1ccccc1,·,·,-1%,·,4%,
C[C@@H](C1CC[C@@]2(O)C3=CC(=O)[C@@H]4C[C@@H](O)[C@@H](O)C[C@]4(C)[C@H]3CC[C@]12C)[C@H](O)CCC(C)(C)O (stereo partly specified),·,·,3%,1%,-1%,
Cc1c(C(=O)NCc2nccs2)cnn1-c1ncc2c(n1)-c1ccccc1CC2,i,·,·,·,·,
